# Measurements from PubChem BioAssay AID1454 (National Center for Advancing Translational Sciences (NCATS), 2008).
# Screen size: about 130,000 compounds; about 550 (0.42%) were called active. Not shown: some 4% with an inconclusive outcome. The sample as a whole holds a higher share of actives than the screen did. Values without a mark were called inactive. Calls follow the shape of the dose curve; as a rule, active = well fitted inhibition curve with a large enough effect; inconclusive = small, poorly fitted or top-dose-only effect, or effect the other way; inactive = flat fitted curve, though single readings scatter.
# Experiment: qHTS Assay for Inhibitors of the ERK Signaling Pathway using a Homogeneous Screening Assay; Stimulation with EGF; also: nearly all actives have a fitted effect of over 55% in size;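 as to activity change, negative = inhibition: plate controls were stimulated vehicle wells for no effect and unstimulated vehicle basal for full effect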
# Details: HEK293-V1b, EGF-stimulated phospho-ERK AlphaScreen; series mostly up to 11.5 µM; activity change, negative = inhibition: at the top concentration
# Text: NIH Chemical Genomics Center [NCGC]
# NIH Molecular Libraries Screening Centers Network [MLSCN]
# Assay Submitter (PI): Dr. Wei Zheng, NCGC/NIH
# The Ras/extracellular-signal-regulated kinase (ERK) mitogen activated protein (MAP) kinase signaling pathway (ERK1/2 cascade) plays a key role in transmitting signals from the cell surface to the nucleus (Nishida and Gotoh 1993; Chang and Karin, 2001). The cascade is initiated by the small G-protein Ras, which recruits Raf from the cytosol, where activation occurs. Alternatively, this pathway can be activated by elevating intracellular cAMP, or by activation of a receptor tyrosine kinase as epidermal growth factor receptor.
# Activation of the ERK pathway is essential in increased cell division and cell survival. Sustained and constitutive activation of the ERK pathway, however, has been linked to uncontrolled cell proliferation, increased cell survival, and tumor progression. Thus, the ERK has been as an attractive target for cancer chemotherapy in the past few years (Sebolt-Leopold and Herrera, 2004). Given its physiological and pathological importance, assessment of ERK phosphorylation has been broadly performed in both basic research and drug discovery. Most assays for the measurement of ERK phosphorylation use the antibody-based detection methods, such as western blot and ELISA. These assays require multiple reagent additions with cell wash steps and are not suitable for high throughout screening.
# The current cell-based ERK phosphorylation assay was performed using AlphaScreen platform. AlphaScreen is a two bead-based proximity-dependent chemical energy transfer luminescent assay platform. The assay reagents (ERK SureFire(TM) kit) were supplied from TGR BioSciences (Australia). In the presence of specific antibodies, phosphorylated ERK will bring "donor" and "acceptor" beads to a proximity range (<200 nm), and subsequently lead a chemical luminescent reaction upon exciting donor beads with 680 nm laser. To exclude the assay-related false positives, we used a biotinylated rabbit IgG to perform counter-screen. The biotinylated antibody mimics the phosphorylated ERK1/2 for bringing streptavidin coated beads and protein-A coated beads to a proximity range for the AlphaScreen detection.
# NCGC Assay Protocol Summary:
# HEK293 cells stably expressing type-1 vasopressin receptor (V1b) were maintained in DMEM medium (Invitrogen, Carlsbad, CA) at 37C under a humidified atmosphere containing 5% CO2 and 95% air. The medium contained 10% FBS, 2 mM L-glutamine, non-essential amino acid, pyruvate and 50 U/ml penicillin and 50 ug/ml streptomycin (Invitrogen). The aliquots of frozen cells were stored at -135C and used for the compound screening. All compounds were screened as titrations from 0.6 nM to 46 uM final concentration. Epidermal growth factor (EGF) was used to stimulate the ERK phosphorylation pathway. The ERK phosphorylation in cells was determined using an AlphaScreen assay kit provided by […]. Data were normalized to the controls for basal activity (DMSO only) and 100% activation (25 nM EGF). AC50 values were determined from concentration-response data modeled with the standard Hill equation.
# (1) Seed 4 ul/well of resuspended frozen HEK293 cells containing 2000 cells in white 1536-well plates for overnight with 1% FBS at 37C under a humidified atmosphere containing 5% CO2 and 95% air.
# (2) Add 23 nL compounds in DMSO solution. The final titration was 0.6 nM to 46 uM.
# (3) Incubate at 37C for 30 min.
# (4) Dispense 0.5uL EGF (25 nM in final)
# (5) Incubate at 37C for 5 min.
# (6) Dispense 0.5uL of 1:2 diluted 5x lysis buffer.
# (7) Incubate at 37C for 10 min.
# (8) Dispense 1.5uL of mixture of activation buffer and reaction buffer with AlphaScreen beads (streptavidin donor beads and protein-A acceptor beads, 10 ng/well for each).
# (9) Incubate at room temperature for 5 hr.
# (10) Detect the assay plate in an EnVision plate reader (PerkinElmer) using the AlphaScreen detection mode.
# […]
# Potency is read from the fitted curve at half-maximal effect.
Structure (SMILES),"activity change, negative = inhibition",Potency
CCN1CCN(C(=O)c2ccc(CN(c3ccc(C)c(C)c3)S(C)(=O)=O)cc2)CC1,-11.4%,–
CC(=O)Nc1ccc(-c2csc(NC(=O)Nc3ccccc3)n2)cc1,–,25.1 µM (active)
O=C(COC(=O)c1ccccc1)Nc1cccc(S(=O)(=O)N2CCOCC2)c1,-7.82%,–
COCCNc1nc2nonc2nc1N1CCCC1c1nccs1 (centres undefined),-14.3%,–
CC(=O)Nc1ccc(NC(=O)CSc2ncnc3c2cnn3Cc2ccccc2)cc1,10.3% [at 57.5 µM],–
COc1ccc(N=Nc2ccc(O)c(P(=O)(c3ccccc3)c3ccccc3)c2)cc1,-14.3% [at 57.5 µM],–
Oc1oc(-c2ccccc2Br)nc1/C=N/c1ccccn1,11%,–
Cc1[nH]n(C)c(=O)c1N=Nc1ccc(S(C)(=O)=O)cc1,-9.46% [at 57.5 µM],–
CN(Cc1nc(-c2cnccn2)no1)Cc1n[nH]c2c1CCCCC2,3.06% [at 57.5 µM],–
O=C(CCCNS(=O)(=O)c1cccc2nsnc12)NCCN1CCN(c2ccccc2F)CC1,-6.43%,–
COc1ccc(/C=C/c2nnc(NC(=O)C(C)C)s2)cc1,1.71% [at 57.5 µM],–
O=C(CSc1nnnn1-c1ccc(O)cc1)c1ccc(F)cc1,-7.72% [at 57.5 µM],–
O=C(NN1C(=O)C2C(C1=O)C1C=CC2C12CC2)c1ccccc1Cl (centres undefined),9.91% [at 57.5 µM],–
COc1ccc(NC(=S)NCCN2CCC(C)CC2)cc1,23.5%,–
CC(=O)Oc1c2c(c3c(c1CC=C(C)C)O[C@@]14C(=CC5CC1C(C)(C)OC4(C/C=C(\C)C(=O)O)C5=O)C3=O)OC(C)(CCC=C(C)C)C=C2 (some centres undefined),–,25.1 µM (active)
Oc1ccc2ccccc2c1C=Nc1ccccc1,10.2% [at 57.5 µM],–
CCOC(=O)N1CCN(CC(=O)Nc2ccc(F)cc2)CC1,11.2%,–
CN(C)S(=O)(=O)c1ccc(C(=O)NCC(C)(C)N2CCOCC2)cc1,-14.2% [at 57.5 µM],–
CCN(CC)CCCN=Cc1c(O)n(-c2ccc(C)cc2)c(=O)c2ccccc12,-15.5% [at 57.5 µM],–
O=C1CN(C(=O)CN2C(=O)NC3(CCCCC3)C2=O)c2ccccc2N1,0.303%,–
O=C(CSc1nncs1)NC1CCCc2ccccc21 (centres undefined),-7%,–
CN(CCOc1ccccc1)Cc1nc2cc(Cl)ccc2c(=O)[nH]1,3.35%,–
COCCN(CCOC)C(=S)Nc1ccccc1Cl,24.8%,–
O=C(Nc1cc(Cl)cc(Cl)c1)C(NCCCO)c1ccccc1 (centres undefined),7.53%,–
CC(=O)Nc1cccc(-c2nc3ccccc3s2)c1C,-1.53%,–
CN(C)/C=C(/C(=O)c1ccc(F)cc1)S(=O)(=O)c1ccc(F)cc1,-14.3%,–
O=C(Cc1ccc(F)cc1)N1CCN=C1SCc1cccc([N+](=O)[O-])c1,-1.53%,–
COc1ccc(OCC(O)CNCCNc2nccc(C(F)(F)F)n2)cc1 (centres undefined),2.31% [at 57.5 µM],–
CSc1ccc(CN(C)CC(=O)NCc2ccc(F)cc2)cc1,-3.97%,–
